# According to the supplement of paper PMC6897291:
# Tests used:
# U-2932 [1] = experiment: growth inhibition by drug plus 177Lu-lilotomab satetraxetan (1 - RLU/untreated control) (fraction); higher = stronger inhibition; settings: 177Lu-lilotomab satetraxetan 1 ug/ml
# How it was run: (§1)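 Compound doses on the pre-printed Selleck Cambridge Cancer Compound library plates were 10/100 nM for RIVA cells and 10/1,000 nM for U-2932 cells, seeded at 3,000 cells/well. Before seeding, cells were washed after 18 h with or without a radiolabelled anti-CD37 antibody conjugate (~600 MBq/mg; 0.5 µg/ml RIVA, 1 µg/ml U-2932). Growth inhibition was derived from RealTime-Glo luminescence relative to untreated no-drug control wells. Readings were taken daily starting on day 3, each after 1 h at 37°C, and each well's RLU was divided by the mean of 48 such wells per plate and subtracted from 1.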
# U-2932 [2] = experiment: growth inhibition by drug alone (1 - RLU/untreated control) (fraction); higher = stronger inhibition; settings: 177Lu-lilotomab satetraxetan 0 ug/ml
# How it was run: as §1
# RIVA [3] = experiment: as above; settings: 177Lu-lilotomab satetraxetan 0 ug/ml
# How it was run: as §1
# RIVA [4] = experiment: growth inhibition by drug plus 177Lu-lilotomab satetraxetan (1 - RLU/untreated control) (fraction); higher = stronger inhibition; settings: 177Lu-lilotomab satetraxetan 0.5 ug/ml
# How it was run: as §1
compound,measurement,setting,value
CC(O)(CS(=O)(=O)c1ccc(F)cc1)C(=O)Nc1ccc(C#N)c(C(F)(F)F)c1 (stereo unspecified) [Bicalutamide (Casodex)],growth inhibition by drug plus 177Lu-lilotomab satetraxetan,"U-2932 [1]; 10 nM, time (day): 3",0.0109
same,growth inhibition by drug plus 177Lu-lilotomab satetraxetan,"U-2932 [1]; 10 nM, time (day): 4",0.0278
same,growth inhibition by drug plus 177Lu-lilotomab satetraxetan,"U-2932 [1]; 10 nM, time (day): 5",0.0445
same,growth inhibition by drug plus 177Lu-lilotomab satetraxetan,"U-2932 [1]; 10 nM, time (day): 6",0.0662
same,growth inhibition by drug plus 177Lu-lilotomab satetraxetan,"U-2932 [1]; 1000 nM, time (day): 3",-0.0729
same,growth inhibition by drug plus 177Lu-lilotomab satetraxetan,"U-2932 [1]; 1000 nM, time (day): 4",0.0514
same,growth inhibition by drug plus 177Lu-lilotomab satetraxetan,"U-2932 [1]; 1000 nM, time (day): 5",0.0207
same,growth inhibition by drug plus 177Lu-lilotomab satetraxetan,"U-2932 [1]; 1000 nM, time (day): 6",-0.0101
CC(C)[C@]12O[C@H]1[C@@H]1O[C@]13[C@]1(O[C@H]1C[C@H]1C4=C(CC[C@@]13C)C(=O)OC4)[C@@H]2O [Triptolide],growth inhibition by drug plus 177Lu-lilotomab satetraxetan,"U-2932 [1]; 10 nM, time (day): 3",0.468
same,growth inhibition by drug plus 177Lu-lilotomab satetraxetan,"U-2932 [1]; 10 nM, time (day): 4",0.657
same,growth inhibition by drug plus 177Lu-lilotomab satetraxetan,"U-2932 [1]; 10 nM, time (day): 5",0.744
same,growth inhibition by drug plus 177Lu-lilotomab satetraxetan,"U-2932 [1]; 10 nM, time (day): 6",0.774
same,growth inhibition by drug plus 177Lu-lilotomab satetraxetan,"U-2932 [1]; 1000 nM, time (day): 3",0.965
same,growth inhibition by drug plus 177Lu-lilotomab satetraxetan,"U-2932 [1]; 1000 nM, time (day): 4",0.976
same,growth inhibition by drug plus 177Lu-lilotomab satetraxetan,"U-2932 [1]; 1000 nM, time (day): 5",0.981
same,growth inhibition by drug plus 177Lu-lilotomab satetraxetan,"U-2932 [1]; 1000 nM, time (day): 6",0.986
Cc1ccccc1-n1c(Cn2cnc3c(N)ncnc32)nc2cccc(C)c2c1=O,growth inhibition by drug plus 177Lu-lilotomab satetraxetan,"U-2932 [1]; 10 nM, time (day): 3",-0.00529
same,growth inhibition by drug plus 177Lu-lilotomab satetraxetan,"U-2932 [1]; 10 nM, time (day): 4",0.0455
same,growth inhibition by drug plus 177Lu-lilotomab satetraxetan,"U-2932 [1]; 10 nM, time (day): 5",0.107
same,growth inhibition by drug plus 177Lu-lilotomab satetraxetan,"U-2932 [1]; 10 nM, time (day): 6",0.209
same,growth inhibition by drug plus 177Lu-lilotomab satetraxetan,"U-2932 [1]; 1000 nM, time (day): 3",0.0591
same,growth inhibition by drug plus 177Lu-lilotomab satetraxetan,"U-2932 [1]; 1000 nM, time (day): 4",0.0697
same,growth inhibition by drug plus 177Lu-lilotomab satetraxetan,"U-2932 [1]; 1000 nM, time (day): 5",0.0914
same,growth inhibition by drug plus 177Lu-lilotomab satetraxetan,"U-2932 [1]; 1000 nM, time (day): 6",0.26
CC[C@@H](C(=O)[C@@H](C)[C@@H](O)[C@H](C)[C@@H]1O[C@@H]([C@@H](CC)C(=O)O)CC[C@@H]1C)[C@H]1O[C@]2(C=C[C@@H](O)[C@]3(CC[C@@](C)([C@H]4CC[C@](O)(CC)[C@H](C)O4)O3)O2)[C@H](C)C[C@@H]1C [Salinomycin (Procoxacin)],growth inhibition by drug plus 177Lu-lilotomab satetraxetan,"U-2932 [1]; 10 nM, time (day): 3",0.0566
same,growth inhibition by drug plus 177Lu-lilotomab satetraxetan,"U-2932 [1]; 10 nM, time (day): 4",0.111
same,growth inhibition by drug plus 177Lu-lilotomab satetraxetan,"U-2932 [1]; 10 nM, time (day): 5",0.126
same,growth inhibition by drug plus 177Lu-lilotomab satetraxetan,"U-2932 [1]; 10 nM, time (day): 6",0.245
same,growth inhibition by drug plus 177Lu-lilotomab satetraxetan,"U-2932 [1]; 1000 nM, time (day): 3",0.381
same,growth inhibition by drug plus 177Lu-lilotomab satetraxetan,"U-2932 [1]; 1000 nM, time (day): 4",0.516
same,growth inhibition by drug plus 177Lu-lilotomab satetraxetan,"U-2932 [1]; 1000 nM, time (day): 5",0.607
same,growth inhibition by drug plus 177Lu-lilotomab satetraxetan,"U-2932 [1]; 1000 nM, time (day): 6",0.75
CCC1(c2ccc(N)cc2)CCC(=O)NC1=O (stereo unspecified) [Aminoglutethimide (Cytadren)],growth inhibition by drug plus 177Lu-lilotomab satetraxetan,"U-2932 [1]; 10 nM, time (day): 3",-0.0302
same,growth inhibition by drug plus 177Lu-lilotomab satetraxetan,"U-2932 [1]; 10 nM, time (day): 4",0.0116
same,growth inhibition by drug plus 177Lu-lilotomab satetraxetan,"U-2932 [1]; 10 nM, time (day): 5",0.0252
same,growth inhibition by drug plus 177Lu-lilotomab satetraxetan,"U-2932 [1]; 10 nM, time (day): 6",0.0218
same,growth inhibition by drug plus 177Lu-lilotomab satetraxetan,"U-2932 [1]; 1000 nM, time (day): 3",-0.00688
same,growth inhibition by drug plus 177Lu-lilotomab satetraxetan,"U-2932 [1]; 1000 nM, time (day): 4",0.0339
same,growth inhibition by drug plus 177Lu-lilotomab satetraxetan,"U-2932 [1]; 1000 nM, time (day): 5",0.0642
same,growth inhibition by drug plus 177Lu-lilotomab satetraxetan,"U-2932 [1]; 1000 nM, time (day): 6",0.126
CN(C)CCN(C)CCc1ccc(Cl)c(Cl)c1,growth inhibition by drug alone,"U-2932 [2]; 10 nM, time (day): 3",-0.0253
same,growth inhibition by drug alone,"U-2932 [2]; 10 nM, time (day): 4",-0.0155
same,growth inhibition by drug alone,"U-2932 [2]; 10 nM, time (day): 5",0.000169
same,growth inhibition by drug alone,"U-2932 [2]; 10 nM, time (day): 6",0.0547
same,growth inhibition by drug alone,"U-2932 [2]; 1000 nM, time (day): 3",-0.0569
same,growth inhibition by drug alone,"U-2932 [2]; 1000 nM, time (day): 4",-0.0395
same,growth inhibition by drug alone,"U-2932 [2]; 1000 nM, time (day): 5",-0.0761
same,growth inhibition by drug alone,"U-2932 [2]; 1000 nM, time (day): 6",-0.214
same,growth inhibition by drug alone,"RIVA [3]; 10 nM, time (day): 3",-0.216
same,growth inhibition by drug alone,"RIVA [3]; 10 nM, time (day): 4",-0.209
same,growth inhibition by drug alone,"RIVA [3]; 10 nM, time (day): 5",-0.338
same,growth inhibition by drug alone,"RIVA [3]; 10 nM, time (day): 6",-0.472
same,growth inhibition by drug alone,"RIVA [3]; 100 nM, time (day): 3",-0.276
same,growth inhibition by drug alone,"RIVA [3]; 100 nM, time (day): 4",-0.227
same,growth inhibition by drug alone,"RIVA [3]; 100 nM, time (day): 5",-0.333
same,growth inhibition by drug alone,"RIVA [3]; 100 nM, time (day): 6",-0.453
same,growth inhibition by drug plus 177Lu-lilotomab satetraxetan,"U-2932 [1]; 10 nM, time (day): 3",-0.0419
same,growth inhibition by drug plus 177Lu-lilotomab satetraxetan,"U-2932 [1]; 10 nM, time (day): 4",-0.0108
same,growth inhibition by drug plus 177Lu-lilotomab satetraxetan,"U-2932 [1]; 10 nM, time (day): 5",-0.00129
same,growth inhibition by drug plus 177Lu-lilotomab satetraxetan,"U-2932 [1]; 10 nM, time (day): 6",0.0756
same,growth inhibition by drug plus 177Lu-lilotomab satetraxetan,"U-2932 [1]; 1000 nM, time (day): 3",-0.131
same,growth inhibition by drug plus 177Lu-lilotomab satetraxetan,"U-2932 [1]; 1000 nM, time (day): 4",-0.0418
same,growth inhibition by drug plus 177Lu-lilotomab satetraxetan,"U-2932 [1]; 1000 nM, time (day): 5",-0.0272
same,growth inhibition by drug plus 177Lu-lilotomab satetraxetan,"U-2932 [1]; 1000 nM, time (day): 6",-0.0418
Cc1cc2c(C(C)C)c(O)c(O)c(C=O)c2c(O)c1-c1c(C)cc2c(C(C)C)c(O)c(O)c(C=O)c2c1O [Gossypol],growth inhibition by drug plus 177Lu-lilotomab satetraxetan,"U-2932 [1]; 10 nM, time (day): 3",-0.115
same,growth inhibition by drug plus 177Lu-lilotomab satetraxetan,"U-2932 [1]; 10 nM, time (day): 4",-0.0678
same,growth inhibition by drug plus 177Lu-lilotomab satetraxetan,"U-2932 [1]; 10 nM, time (day): 5",-0.0445
same,growth inhibition by drug plus 177Lu-lilotomab satetraxetan,"U-2932 [1]; 10 nM, time (day): 6",0.0445
same,growth inhibition by drug plus 177Lu-lilotomab satetraxetan,"U-2932 [1]; 1000 nM, time (day): 3",-0.0917
same,growth inhibition by drug plus 177Lu-lilotomab satetraxetan,"U-2932 [1]; 1000 nM, time (day): 4",-0.0427
same,growth inhibition by drug plus 177Lu-lilotomab satetraxetan,"U-2932 [1]; 1000 nM, time (day): 5",-0.011
same,growth inhibition by drug plus 177Lu-lilotomab satetraxetan,"U-2932 [1]; 1000 nM, time (day): 6",0.0745
same,growth inhibition by drug plus 177Lu-lilotomab satetraxetan,"RIVA [4]; 10 nM, time (day): 3",0.354
same,growth inhibition by drug plus 177Lu-lilotomab satetraxetan,"RIVA [4]; 10 nM, time (day): 4",0.475
same,growth inhibition by drug plus 177Lu-lilotomab satetraxetan,"RIVA [4]; 10 nM, time (day): 5",0.501
same,growth inhibition by drug plus 177Lu-lilotomab satetraxetan,"RIVA [4]; 10 nM, time (day): 6",0.51
same,growth inhibition by drug plus 177Lu-lilotomab satetraxetan,"RIVA [4]; 100 nM, time (day): 3",0.233
same,growth inhibition by drug plus 177Lu-lilotomab satetraxetan,"RIVA [4]; 100 nM, time (day): 4",0.353
same,growth inhibition by drug plus 177Lu-lilotomab satetraxetan,"RIVA [4]; 100 nM, time (day): 5",0.38
same,growth inhibition by drug plus 177Lu-lilotomab satetraxetan,"RIVA [4]; 100 nM, time (day): 6",0.364
CC1=C2C[C@H]3[C@@H](CC=C4C[C@@H](O)CC[C@@]43C)[C@@H]2CC[C@]12O[C@@H]1C[C@H](C)CN[C@H]1[C@H]2C [Cyclopamine],growth inhibition by drug plus 177Lu-lilotomab satetraxetan,"U-2932 [1]; 10 nM, time (day): 3",0.0717
same,growth inhibition by drug plus 177Lu-lilotomab satetraxetan,"U-2932 [1]; 10 nM, time (day): 4",0.0954
same,growth inhibition by drug plus 177Lu-lilotomab satetraxetan,"U-2932 [1]; 10 nM, time (day): 5",0.107
same,growth inhibition by drug plus 177Lu-lilotomab satetraxetan,"U-2932 [1]; 10 nM, time (day): 6",0.127
same,growth inhibition by drug plus 177Lu-lilotomab satetraxetan,"U-2932 [1]; 1000 nM, time (day): 3",-0.0532
same,growth inhibition by drug plus 177Lu-lilotomab satetraxetan,"U-2932 [1]; 1000 nM, time (day): 4",0.0394
same,growth inhibition by drug plus 177Lu-lilotomab satetraxetan,"U-2932 [1]; 1000 nM, time (day): 5",0.0391
same,growth inhibition by drug plus 177Lu-lilotomab satetraxetan,"U-2932 [1]; 1000 nM, time (day): 6",0.0669
same,growth inhibition by drug plus 177Lu-lilotomab satetraxetan,"RIVA [4]; 10 nM, time (day): 3",0.301
same,growth inhibition by drug plus 177Lu-lilotomab satetraxetan,"RIVA [4]; 10 nM, time (day): 4",0.397
same,growth inhibition by drug plus 177Lu-lilotomab satetraxetan,"RIVA [4]; 10 nM, time (day): 5",0.41
same,growth inhibition by drug plus 177Lu-lilotomab satetraxetan,"RIVA [4]; 10 nM, time (day): 6",0.418
same,growth inhibition by drug plus 177Lu-lilotomab satetraxetan,"RIVA [4]; 100 nM, time (day): 3",0.454
same,growth inhibition by drug plus 177Lu-lilotomab satetraxetan,"RIVA [4]; 100 nM, time (day): 4",0.57
same,growth inhibition by drug plus 177Lu-lilotomab satetraxetan,"RIVA [4]; 100 nM, time (day): 5",0.559
same,growth inhibition by drug plus 177Lu-lilotomab satetraxetan,"RIVA [4]; 100 nM, time (day): 6",0.53
